Each structure is given as a SMILES string. Where a name gives a salt, the structure may show the parent alone.

The first experiment deals with Saccharomyces cerevisiae BY4741 SeMeCo community. The experiment is described as follows: z-score of subpopulation abundance vs DMSO median, subpopulation auxotrophic for H; higher = larger share of this subpopulation than in DMSO controls. Conditions: 10 µM; 24 h; SM minimal medium; subpopulation (auxotrophy): H. The method in brief:
(§1)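 Subpopulation abundance was reported as a z-score against the median of vehicle wells. The Saccharomyces cerevisiae BY4741 community, carrying four plasmids that each restored one auxotrophy and encoded a distinct fluorescent protein, was grown 24 h in minimal SM medium in 384-well plates holding library drugs at 10 µM final. Cells were paraformaldehyde-fixed and imaged by automated confocal microscopy, with single-auxotroph fluorescent strains used for thresholds and autofluorescence correction.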
With `CN(C)[C@@H](CCOc1cccc2ccccc12)c1ccccc1` [Dapoxetine HCl], the “z-score of subpopulation abundance” value was -0.41.

As to `CC1(C)S[C@@H]2[C@H](NC(=O)Cc3ccccc3)C(=O)N2[C@H]1C(=O)O.CCN(CC)CCOC(=O)c1ccc(N)cc1` [Penicillin G Procaine], the “z-score of subpopulation abundance” value turned out to be 1.75.

Take `CC(=O)Oc1ccccc1C(=O)O` [Aspirin]: the “z-score of subpopulation abundance” value turned out to be 0.67. For `Nc1ccc(S(=O)(=O)Nc2ccnn2-c2ccccc2)cc1` [Sulfaphenazole], the “z-score of subpopulation abundance” value was -0.07. Take `C[C@@H]1CC(=O)NN=C1c1ccc(NN=C(C#N)C#N)cc1` [Levosimendan]: the “z-score of subpopulation abundance” value is -0.43. Take `CCN1CCC[C@H]1CNC(=O)c1cc(S(N)(=O)=O)ccc1OC` [Levosulpiride]: the “z-score of subpopulation abundance” value was -0.73. Consider `CN1CCN(CCCN2c3ccccc3Sc3ccc(C(F)(F)F)cc32)CC1` [Trifluoperazine 2HCl], for which the “z-score of subpopulation abundance” value is -0.58.

On to `CC[C@H]1OC(=O)[C@H](C)[C@@H](O[C@H]2C[C@@](C)(OC)[C@@H](O)[C@H](C)O2)[C@H](C)[C@@H](O[C@@H]2O[C@H](C)C[C@H](N(C)C)[C@H]2O)[C@](C)(O)C[C@@H](C)CN(C)[C@H](C)[C@@H](O)[C@]1(C)O` [Azithromycin], for which the “z-score of subpopulation abundance” value was -0.15. The same measure, in the same setting: for `CO/N=C(\C(=O)N[C@@H]1C(=O)N2C(C(=O)O)=C(CSc3nc(=O)c(O)nn3C)CS[C@H]12)c1csc(N)n1` [Ceftriaxone Sodium Trihydrate] the value was -0.32.

For the compound `C[C@H](NCc1ccc(OCc2cccc(F)c2)cc1)C(N)=O` [Safinamide], the “z-score of subpopulation abundance” value is -0.07. Take `CCOC(=O)C1=C(C)NC(C)=C(C(=O)OC)C1c1cccc(Cl)c1Cl` (centres undefined) [Felodipine]: the “z-score of subpopulation abundance” value came out at 3.29.

For the compound `C[C@@H](O)[C@H]1C(=O)N2C(C(=O)O)=C([C@H]3CCCO3)S[C@H]12` [Faropenem Sodium], the “z-score of subpopulation abundance” value amounted to 0.32.

On to `O=C1CCc2cc(OCCCCc3nnnn3C3CCCCC3)ccc2N1` [Cilostazol], for which the “z-score of subpopulation abundance” value is 0.02.

For `COc1cc(NS(=O)(=O)c2ccc(N)cc2)ncn1` [Sulfamonomethoxine], the “z-score of subpopulation abundance” value is -0.96. Same read-out and setting: for `NC(=O)N1c2ccccc2CC(=O)c2ccccc21` [Oxcarbazepine] the value was -0.49; for `CCCCC(F)(F)[C@@]1(O)CC[C@H]2[C@@H](CC(=O)[C@@H]2CCCCCCC(=O)O)O1` [Lubiprostone], -0.12; for `CCCCCc1ccc(C)cc1O` [Amylmetacresol], -0.64. The same measure, in the same setting: for `CCN(CC)CCOC(=O)c1ccc(N)cc1` [Procaine HCl] the value was -0.47; for `O=C(O)CCC(=O)Nc1ccc(S(=O)(=O)Nc2nccs2)cc1` [Succinylsulfathiazole], -1.14.

As for `N[C@@H]1CONC1=O` [D-Cycloserine], the “z-score of subpopulation abundance” value turned out to be 1.3. In the case of `CCOC(=O)C1=C[C@]2(CC)CCCN3CCc4c(n1c1ccccc41)[C@@H]32` [Vinpocetine], the “z-score of subpopulation abundance” value was -0.46. `Oc1c(Cl)cc(Cl)c(Cl)c1Cc1c(O)c(Cl)cc(Cl)c1Cl` [Hexachlorophene]: the “z-score of subpopulation abundance” value came out at 7.09.

`CCCCCCCCc1ccc(CCC(N)(CO)CO)cc1` [Fingolimod]: the “z-score of subpopulation abundance” value is -0.65.

For `CC1(C)S[C@@H]2[C@H](NC(=O)[C@H](N)c3ccc(O)cc3)C(=O)N2[C@H]1C(=O)O` [Amoxicillin], the “z-score of subpopulation abundance” value is 0.05. With `CC[C@@]1(O)C(=O)OCc2c1cc1n(c2=O)Cc2cc3c(CN(C)C)c(O)ccc3nc2-1` [Topotecan HCl], the “z-score of subpopulation abundance” value came to 0.59. Same read-out and setting: for `CCC(C)(C)C(=O)O[C@H]1C[C@@H](C)C=C2C=C[C@H](C)[C@H](CC[C@@H]3C[C@@H](O)CC(=O)O3)[C@H]21` [Simvastatin] the value was 0.79. As for `COCCCN1CCC(NC(=O)c2cc(Cl)c(N)c3c2OCC3)CC1` [Prucalopride], the “z-score of subpopulation abundance” value is -0.52. Turning to `CO/N=C(\C(=O)N[C@@H]1C(=O)N2C(C(=O)O)=C(CSc3nc(C)c(CC(=O)O)s3)CS[C@H]12)c1csc(N)n1` [Cefodizime Sodium], the “z-score of subpopulation abundance” value is -0.25. The same measure, in the same setting: for `CNCC[C@H](Oc1cccc2ccccc12)c1cccs1` [Duloxetine] the value was -0.81; for `C1N2CN3CN1CN(C2)C3` [Methenamine], 0.28.

Take `O=C(Nc1cccc(C2=NCCN2)c1)Nc1cccc(C2=NCCN2)c1` [Imidocarb dipropionate]: the “z-score of subpopulation abundance” value is -0.78. `C[C@H]1c2cccc(O)c2C(O)=C2C(=O)[C@]3(O)C(O)=C(C(N)=O)C(=O)[C@@H](N(C)C)[C@@H]3[C@@H](O)[C@@H]21` [Doxycycline]: the “z-score of subpopulation abundance” value was -0.79. `C/C=C\c1ccc(O)c(OC)c1` [Isoeugenol]: the “z-score of subpopulation abundance” value was -0.8.

The test system is the same in the next experiment. Kind of experiment: z-score of subpopulation abundance vs DMSO median, subpopulation auxotrophic for LU; higher = larger share of this subpopulation than in DMSO controls. Conditions: 10 µM; 24 h; SM minimal medium; subpopulation (auxotrophy): LU. The method in brief: as §1
On to `CC1(C)S[C@@H]2[C@H](NC(=O)Cc3ccccc3)C(=O)N2[C@H]1C(=O)O.CCN(CC)CCOC(=O)c1ccc(N)cc1` [Penicillin G Procaine], for which the “z-score of subpopulation abundance” value was 0.41.

With `CC(=O)Oc1ccccc1C(=O)O` [Aspirin], the “z-score of subpopulation abundance” value is 0.01.

With `Nc1ccc(S(=O)(=O)Nc2ccnn2-c2ccccc2)cc1` [Sulfaphenazole], the “z-score of subpopulation abundance” value is -0.02. Still for that read-out and setting: for `CN1CCN(CCCN2c3ccccc3Sc3ccc(C(F)(F)F)cc32)CC1` [Trifluoperazine 2HCl] the value was -0.4. On the same count and under the same terms, for `COc1ccc2c(c1)c(CC(=O)OCC(=O)O)c(C)n2C(=O)c1ccc(Cl)cc1` [Acemetacin] the value was 0.16; for `Clc1ccccc1C(c1ccccc1)(c1ccccc1)n1ccnc1` [Clotrimazole], -0.93; for `C[C@H](NCc1ccc(OCc2cccc(F)c2)cc1)C(N)=O` [Safinamide], 0.99. On the same count and under the same terms, for `CCOC(=O)C1=C(C)NC(C)=C(C(=O)OC)C1c1cccc(Cl)c1Cl` (centres undefined) [Felodipine] the value was -6.85; for `O=C1CCc2cc(OCCCCc3nnnn3C3CCCCC3)ccc2N1` [Cilostazol], -0.63; for `COc1cc(NS(=O)(=O)c2ccc(N)cc2)ncn1` [Sulfamonomethoxine], 1.01.

Regarding `Nc1nc2ccc(OC(F)(F)F)cc2s1` [Riluzole], the “z-score of subpopulation abundance” value was found to be 0.41. As to `CCCCCc1ccc(C)cc1O` [Amylmetacresol], the “z-score of subpopulation abundance” value is 0.24. For `O=C(O)CCC(=O)Nc1ccc(S(=O)(=O)Nc2nccs2)cc1` [Succinylsulfathiazole], the “z-score of subpopulation abundance” value is -0.4. On to `CCOC(=O)C1=C[C@]2(CC)CCCN3CCc4c(n1c1ccccc41)[C@@H]32` [Vinpocetine], for which the “z-score of subpopulation abundance” value worked out at 0.81. For `CCCCCCCCc1ccc(CCC(N)(CO)CO)cc1` [Fingolimod], the “z-score of subpopulation abundance” value was -0.72. For `CC1(C)S[C@@H]2[C@H](NC(=O)[C@H](N)c3ccc(O)cc3)C(=O)N2[C@H]1C(=O)O` [Amoxicillin], the “z-score of subpopulation abundance” value came to 0.41. For the compound `CC[C@@]1(O)C(=O)OCc2c1cc1n(c2=O)Cc2cc3c(CN(C)C)c(O)ccc3nc2-1` [Topotecan HCl], the “z-score of subpopulation abundance” value is -1.86. `COCCCN1CCC(NC(=O)c2cc(Cl)c(N)c3c2OCC3)CC1` [Prucalopride]: the “z-score of subpopulation abundance” value turned out to be 0.77. For `CO/N=C(\C(=O)N[C@@H]1C(=O)N2C(C(=O)O)=C(CSc3nc(C)c(CC(=O)O)s3)CS[C@H]12)c1csc(N)n1` [Cefodizime Sodium], the “z-score of subpopulation abundance” value is 0.22. For `CNCC[C@H](Oc1cccc2ccccc12)c1cccs1` [Duloxetine], the “z-score of subpopulation abundance” value was -0.71.

With `C[C@H]1c2cccc(O)c2C(O)=C2C(=O)[C@]3(O)C(O)=C(C(N)=O)C(=O)[C@@H](N(C)C)[C@@H]3[C@@H](O)[C@@H]21` [Doxycycline], the “z-score of subpopulation abundance” value was -0.52.

Values taken from the supplement of paper PMC8975748.
